How the values were obtained:
Assay in all cases: DAPPL (digital affinity profiling via proximity ligation, sequencing); 10 mM Tris-HCl pH 7.5, 50 mM NaCl, 1 mM DTT, 4% glycerol, room temperature, 30 min; GST-TFs on glutathione beads, 16-mer random dsDNA library, 0.1% formaldehyde crosslink after washing; high values mean tight binding
Details in all cases: protein: recombinant; tags: N-terminal GST; dsDNA, one strand shown
ELK4 = target: T1, ELK4 (Homo sapiens, UniProt P28324-2 1-405)
T1 sequence: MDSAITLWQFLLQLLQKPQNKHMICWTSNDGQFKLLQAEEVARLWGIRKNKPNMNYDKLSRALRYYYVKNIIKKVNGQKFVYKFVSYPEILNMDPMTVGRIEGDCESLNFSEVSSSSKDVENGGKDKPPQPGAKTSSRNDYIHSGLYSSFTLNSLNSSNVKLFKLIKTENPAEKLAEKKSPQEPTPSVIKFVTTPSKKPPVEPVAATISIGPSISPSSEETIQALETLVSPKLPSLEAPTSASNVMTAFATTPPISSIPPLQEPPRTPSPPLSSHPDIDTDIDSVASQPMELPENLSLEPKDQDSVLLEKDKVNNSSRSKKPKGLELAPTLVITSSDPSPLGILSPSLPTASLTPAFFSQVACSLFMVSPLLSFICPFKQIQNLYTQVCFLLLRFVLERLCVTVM
Summary of the method: (§1)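 Each value of binding signal is a hexamer's read frequency for a factor divided by the same hexamer's frequency in the tag-only sample. Barcoded, bead-captured GST fusions of human transcription factors made in yeast were pooled with that sample and incubated with 200 nmole of a random double-stranded 16-mer DNA library in Tris/NaCl/DTT/glycerol buffer at room temperature for 30 min. Washing, 0.1% formaldehyde crosslinking, proximity ligation, PCR and Illumina NextSeq500 sequencing followed.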

ELF3 = target: T2, ELF3 (Homo sapiens, UniProt P78545 1-371)
T2 sequence: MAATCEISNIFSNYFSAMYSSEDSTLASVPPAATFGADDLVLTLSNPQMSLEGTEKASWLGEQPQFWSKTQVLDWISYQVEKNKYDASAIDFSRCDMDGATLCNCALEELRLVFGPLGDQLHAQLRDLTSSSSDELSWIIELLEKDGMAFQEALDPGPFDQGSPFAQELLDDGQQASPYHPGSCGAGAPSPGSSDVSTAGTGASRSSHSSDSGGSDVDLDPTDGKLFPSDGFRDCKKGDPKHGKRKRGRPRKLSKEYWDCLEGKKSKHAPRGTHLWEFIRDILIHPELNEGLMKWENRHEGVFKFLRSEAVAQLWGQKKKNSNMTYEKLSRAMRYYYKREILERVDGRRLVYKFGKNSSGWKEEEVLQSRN
Summary of the method: as §1

ETV2 = target: T3, ETV2 (Homo sapiens, UniProt O00321 1-342)
T3 sequence: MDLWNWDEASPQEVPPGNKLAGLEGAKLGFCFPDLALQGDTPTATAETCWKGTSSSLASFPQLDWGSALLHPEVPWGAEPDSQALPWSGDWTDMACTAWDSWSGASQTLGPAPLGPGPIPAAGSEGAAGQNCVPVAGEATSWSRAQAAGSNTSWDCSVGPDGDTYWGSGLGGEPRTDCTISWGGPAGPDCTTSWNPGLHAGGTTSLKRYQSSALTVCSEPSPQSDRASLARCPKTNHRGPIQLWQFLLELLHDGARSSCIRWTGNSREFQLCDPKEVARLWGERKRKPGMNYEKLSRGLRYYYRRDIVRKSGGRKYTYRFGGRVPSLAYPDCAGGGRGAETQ
Summary of the method: as §1

ETV7 = target: T4, ETV7 (Homo sapiens, UniProt Q9Y603 1-341)
T4 sequence: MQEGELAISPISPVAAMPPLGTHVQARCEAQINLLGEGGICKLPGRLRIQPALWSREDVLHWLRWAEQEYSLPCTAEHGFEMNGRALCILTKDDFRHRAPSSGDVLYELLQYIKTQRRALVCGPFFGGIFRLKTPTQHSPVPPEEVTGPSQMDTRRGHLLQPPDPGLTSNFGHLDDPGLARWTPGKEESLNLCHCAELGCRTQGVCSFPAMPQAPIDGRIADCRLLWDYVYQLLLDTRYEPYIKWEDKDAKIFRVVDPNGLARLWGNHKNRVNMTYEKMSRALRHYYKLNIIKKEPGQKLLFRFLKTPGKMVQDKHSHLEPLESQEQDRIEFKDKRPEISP
Summary of the method: as §1

ELF5 = target: T5, ELF5 (Homo sapiens, UniProt Q9UKW6-2 1-255)
T5 sequence: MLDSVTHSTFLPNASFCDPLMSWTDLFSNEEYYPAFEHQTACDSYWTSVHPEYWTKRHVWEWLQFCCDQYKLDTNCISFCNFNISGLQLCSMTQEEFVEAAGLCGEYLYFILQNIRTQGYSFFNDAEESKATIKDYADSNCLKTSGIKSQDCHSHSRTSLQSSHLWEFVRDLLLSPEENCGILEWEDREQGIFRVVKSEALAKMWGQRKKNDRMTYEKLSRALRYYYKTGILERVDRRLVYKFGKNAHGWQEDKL
Summary of the method: as §1

CRX = CRX (Homo sapiens, UniProt O43186 1-299)
Summary of the method: as §1

CRX, sequence (O43186 whole entry): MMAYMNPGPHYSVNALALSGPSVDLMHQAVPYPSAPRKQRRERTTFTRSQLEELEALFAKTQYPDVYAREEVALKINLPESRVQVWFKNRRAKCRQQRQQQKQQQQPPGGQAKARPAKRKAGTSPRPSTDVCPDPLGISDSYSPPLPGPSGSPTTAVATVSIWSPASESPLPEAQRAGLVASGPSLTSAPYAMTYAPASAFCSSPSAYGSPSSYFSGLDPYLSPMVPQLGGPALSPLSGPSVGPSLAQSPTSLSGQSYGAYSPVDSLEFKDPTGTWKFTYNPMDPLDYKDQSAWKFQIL

Row | Sequence | binding signal (ELK4) | binding signal (ELF3) | binding signal (ETV2) | binding signal (ETV7) | binding signal (ELF5) | binding signal (CRX)
1 | GGCTCG | 1.11 fold enrichment (6-mer frequency, TF over GST control) | 1 fold enrichment (6-mer frequency, TF over GST control) |  |  |  | 
2 | CGCTGG | 1.01 fold enrichment (6-mer frequency, TF over GST control) |  | 1.03 fold enrichment (6-mer frequency, TF over GST control) | 1.02 fold enrichment (6-mer frequency, TF over GST control) |  | 
3 | AGGAAC |  | 1.04 fold enrichment (6-mer frequency, TF over GST control) | 1.15 fold enrichment (6-mer frequency, TF over GST control) |  | 1.28 fold enrichment (6-mer frequency, TF over GST control) | 
4 | CGCGAC | 1.14 fold enrichment (6-mer frequency, TF over GST control) | 1.05 fold enrichment (6-mer frequency, TF over GST control) | 1.34 fold enrichment (6-mer frequency, TF over GST control) |  |  | 
5 | ACGGCA |  | 1.1 fold enrichment (6-mer frequency, TF over GST control) |  |  | 1.03 fold enrichment (6-mer frequency, TF over GST control) | 
6 | GGACTC | 1.04 fold enrichment (6-mer frequency, TF over GST control) |  | 1.01 fold enrichment (6-mer frequency, TF over GST control) |  |  | 
7 | GCTGCG |  | 1.03 fold enrichment (6-mer frequency, TF over GST control) |  | 1.19 fold enrichment (6-mer frequency, TF over GST control) | 1.04 fold enrichment (6-mer frequency, TF over GST control) | 
8 | GAAGTC |  | 1.1 fold enrichment (6-mer frequency, TF over GST control) | 1.08 fold enrichment (6-mer frequency, TF over GST control) | 1.1 fold enrichment (6-mer frequency, TF over GST control) | 1.26 fold enrichment (6-mer frequency, TF over GST control) | 
9 | TCGTCA |  |  | 1.02 fold enrichment (6-mer frequency, TF over GST control) |  |  | 
10 | GTGTCC |  | 1.22 fold enrichment (6-mer frequency, TF over GST control) | 1.19 fold enrichment (6-mer frequency, TF over GST control) | 1.22 fold enrichment (6-mer frequency, TF over GST control) | 1.1 fold enrichment (6-mer frequency, TF over GST control) | 
11 | GGAAGA |  | 1.19 fold enrichment (6-mer frequency, TF over GST control) | 1.09 fold enrichment (6-mer frequency, TF over GST control) | 1.13 fold enrichment (6-mer frequency, TF over GST control) | 1.58 fold enrichment (6-mer frequency, TF over GST control) | 
12 | CATACC |  | 1 fold enrichment (6-mer frequency, TF over GST control) | 1.16 fold enrichment (6-mer frequency, TF over GST control) | 1.03 fold enrichment (6-mer frequency, TF over GST control) | 1.04 fold enrichment (6-mer frequency, TF over GST control) | 
13 | GTTACG | 1.03 fold enrichment (6-mer frequency, TF over GST control) |  | 1.22 fold enrichment (6-mer frequency, TF over GST control) | 1.02 fold enrichment (6-mer frequency, TF over GST control) |  | 
14 | GGCCCC | 1.02 fold enrichment (6-mer frequency, TF over GST control) | 1.02 fold enrichment (6-mer frequency, TF over GST control) | 1.13 fold enrichment (6-mer frequency, TF over GST control) |  |  | 
15 | ATACCG | 1.04 fold enrichment (6-mer frequency, TF over GST control) | 1.2 fold enrichment (6-mer frequency, TF over GST control) | 1.07 fold enrichment (6-mer frequency, TF over GST control) | 1.04 fold enrichment (6-mer frequency, TF over GST control) | 1.13 fold enrichment (6-mer frequency, TF over GST control) | 
16 | AGTATG |  | 1.08 fold enrichment (6-mer frequency, TF over GST control) |  | 1.12 fold enrichment (6-mer frequency, TF over GST control) | 1.06 fold enrichment (6-mer frequency, TF over GST control) | 
17 | GTTGTA |  | 1.04 fold enrichment (6-mer frequency, TF over GST control) |  | 1.06 fold enrichment (6-mer frequency, TF over GST control) |  | 
18 | ATGGCG |  | 1.03 fold enrichment (6-mer frequency, TF over GST control) |  | 1.01 fold enrichment (6-mer frequency, TF over GST control) | 1.01 fold enrichment (6-mer frequency, TF over GST control) | 
19 | CATGCA | 1.05 fold enrichment (6-mer frequency, TF over GST control) | 1.16 fold enrichment (6-mer frequency, TF over GST control) | 1.12 fold enrichment (6-mer frequency, TF over GST control) | 1.03 fold enrichment (6-mer frequency, TF over GST control) | 1.01 fold enrichment (6-mer frequency, TF over GST control) | 
20 | GCTTGT |  | 1.09 fold enrichment (6-mer frequency, TF over GST control) | 1.03 fold enrichment (6-mer frequency, TF over GST control) | 1.09 fold enrichment (6-mer frequency, TF over GST control) | 1.05 fold enrichment (6-mer frequency, TF over GST control) | 
21 | ACGACC | 1.14 fold enrichment (6-mer frequency, TF over GST control) | 1.25 fold enrichment (6-mer frequency, TF over GST control) | 1.34 fold enrichment (6-mer frequency, TF over GST control) | 1.18 fold enrichment (6-mer frequency, TF over GST control) | 1.17 fold enrichment (6-mer frequency, TF over GST control) | 
22 | ACATAG |  | 1.14 fold enrichment (6-mer frequency, TF over GST control) | 1.11 fold enrichment (6-mer frequency, TF over GST control) | 1.13 fold enrichment (6-mer frequency, TF over GST control) | 1.02 fold enrichment (6-mer frequency, TF over GST control) | 
23 | TCATAC | 1.07 fold enrichment (6-mer frequency, TF over GST control) | 1.08 fold enrichment (6-mer frequency, TF over GST control) | 1.15 fold enrichment (6-mer frequency, TF over GST control) | 1.09 fold enrichment (6-mer frequency, TF over GST control) | 1.09 fold enrichment (6-mer frequency, TF over GST control) | 1.02 fold enrichment (6-mer frequency, TF over GST control)
24 | GTCCTG |  | 1.07 fold enrichment (6-mer frequency, TF over GST control) | 1.29 fold enrichment (6-mer frequency, TF over GST control) | 1.26 fold enrichment (6-mer frequency, TF over GST control) | 1.3 fold enrichment (6-mer frequency, TF over GST control) | 
25 | TGGTGG | 1.04 fold enrichment (6-mer frequency, TF over GST control) |  | 1.03 fold enrichment (6-mer frequency, TF over GST control) | 1.09 fold enrichment (6-mer frequency, TF over GST control) |  | 
26 | ACTAGG | 1.03 fold enrichment (6-mer frequency, TF over GST control) |  | 1.28 fold enrichment (6-mer frequency, TF over GST control) |  | 1 fold enrichment (6-mer frequency, TF over GST control) | 
27 | GGTATG | 1.09 fold enrichment (6-mer frequency, TF over GST control) |  | 1.05 fold enrichment (6-mer frequency, TF over GST control) | 1.01 fold enrichment (6-mer frequency, TF over GST control) |  | 
28 | ACGGTT |  |  | 1.16 fold enrichment (6-mer frequency, TF over GST control) | 1.04 fold enrichment (6-mer frequency, TF over GST control) | 1.05 fold enrichment (6-mer frequency, TF over GST control) | 
29 | AGTGAC |  |  |  | 1.03 fold enrichment (6-mer frequency, TF over GST control) | 1.11 fold enrichment (6-mer frequency, TF over GST control) | 
30 | GCAATT | 1.01 fold enrichment (6-mer frequency, TF over GST control) | 1.17 fold enrichment (6-mer frequency, TF over GST control) | 1.01 fold enrichment (6-mer frequency, TF over GST control) | 1.18 fold enrichment (6-mer frequency, TF over GST control) | 1.08 fold enrichment (6-mer frequency, TF over GST control) | 
